The values below come from PubChem BioAssay (NCI).

What all share (experiment): NCI-60 one-dose screen, 48 h (100 = growth as untreated, 0 = no growth, -100 = all killed)
Settings in all cases: 10 µM unless noted

Assay [1] deals with NCI-H23 lung.
The subject of assay [2] is NCI-H226 lung.
For assay [3], the system named is NCI-H322M lung.
The test system of assay [4] is HOP-62 NSCLC.
The test system of assay [5] is HOP-92 NSCLC.
Assay [6] has as its system NCI-H522 lung.
Assay [7] has as its system A549/ATCC NSCLC.
Assay [8] has as its system 786-0 renal.
The subject of assay [9] is COLO 205 colon.
The subject of assay [10] is DU-145 prostate.
Assay [11] deals with K-562 leukemia.
Assay [12] concerns MALME-3M melanoma.
Assay [13] deals with MDA-MB-231 breast.
Assay [14] concerns RXF 393 renal.
Assay [15] has as its system SF-268 CNS.
The subject of assay [16] is SF-295 CNS.
Assay [17] concerns SF-539 CNS.
Assay [18] deals with UACC-257 melanoma.
In assay [19] the test system is M14 melanoma.
The subject of assay [20] is NCI-H460 lung.

Compounds without any hit were thinned out: in the full panel of roughly 83,000, 20% have a hit.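 For each line, cells grew in 96-well plates with the test compound present at a single concentration for 48 hours.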 Values without a mark were called inactive. Calls of active or inactive are those of the source. The calls were made as follows: active = growth percent below 10; inactive = the rest.

As for `O=C(N/N=C/C=C/c1ccc([N+](=O)[O-])o1)c1cc2ccccc2cc1O`, the growth in [1] is -54.6% (active); in [2], -72.3% (active); in [3] it was -6.76% (active); in assay [4] it was -33.9% (active); in [5] it was -47.5% (active); in assay [6], -62.9% (active). Besides, the growth in [7] is 4.04% (active); in assay [8], -18.4% (active); in assay [9], -100% (active); in [10], -21.7% (active); in assay [11], 4.52% (active); in assay [12], -68% (active). Besides, the growth in [13] is -15.9% (active); in assay [14], -63.2% (active); in assay [15] it was -20.3% (active); in assay [16], 14.4%; in [17] it was -83.6% (active); in [18], -56.3% (active). In addition, the growth in assay [19] was -100% (active).

On to `CCN(CC)CCn1nc2c3c(cccc3c1=O)-c1ccccc1-2`, for which the growth in [1] was 23.7%; in assay [2] it was -39.9% (active); in assay [3], 30.6%; in assay [4], 11.1%; in [5], -6.84% (active); in assay [6], 10.8%. The growth was 1.36% (active) in assay [7]; 33.3% in assay [8]; 15.8% in [9]; 20.9% in assay [10]; 13.8% in assay [11]; -9.04% (active) in [12]. Besides, the growth in [13] was 37.7%; in assay [14], 24.2%; in [15], 45.9%; in assay [16], 7.02% (active); in assay [17], 30.7%; in [18] it was 2.85% (active). Further, in assay [19], the growth was 28.4%.

In the case of `COc1ccc(N2CCN(c3nc(-c4cc(OC)c(OC)c(OC)c4)nc4ccccc34)CC2)cc1`, the growth is 81.1% in assay [1]; 78.4% in [2]; 91.4% in assay [3]; 83.9% in [4]; 56.6% in assay [5]; 55.1% in assay [6]. Moreover, the growth is 80.5% in [7]; 85.7% in assay [8]; 62.9% in [9]; 93.5% in assay [10]; 79.1% in assay [11]; 108% in assay [12]. In addition, the growth in assay [13] is 71%; in assay [14], 92.6%; in assay [15], 87.7%; in assay [16], 95.2%; in assay [17] it was 96.9%; in assay [18], 102%. The growth in assay [19] is 71.3%.

With `Cc1nn(-c2ccccc2)c(Oc2ccc(Cl)cc2)c1/C=N\N=c1/sc2ccccc2n1C`, the growth in assay [1] was 88.9%; in assay [2] it was 84.3%; in assay [3] it was 83.8%; in assay [4], 86.7%; in assay [5], 71.9%; in [6] it was 68%. Further, the growth in [7] is 86.1%; in [8] it was 96.3%; in [9] it was 93%; in assay [10], 108%; in assay [11], 81%; in [12], 98.2%. For the same compound, the growth was 79% in assay [13]; 94.2% in assay [14]; 79.6% in [15]; 101% in assay [16]; 107% in [17]; 91.9% in [18]. In addition, the growth in assay [19] was 87.4%.

For `O=C1CCC2=C3C4CCCCC4C(=O)C4CCCC(OC2C1)C34` (configuration not stated), the growth is -12.9% (active) in assay [1]; 92.6% in [2]; 18% in assay [3]; 34.5% in assay [4]; -2.29% (active) in assay [5]; -32.4% (active) in assay [6]. The growth in [7] is 48.9%; in assay [8] it was -9.63% (active); in [9] it was 75.3%; in [10], 0.534% (active); in assay [11] it was 5.63% (active); in [12], -33% (active). The growth in [13] is 28%; in assay [14], -80.8% (active); in assay [15] it was 3.25% (active); in assay [16], 33.4%; in assay [17], 4.64% (active); in [18], 28.8%. In addition, in [19], the growth is 0.565% (active).

For the compound `COc1ccc(-c2nc3ccc4[nH]ncc4c3c3c2CCCC3)cc1B(O)O`, the growth is 72.2% in assay [1]; 61.2% in assay [2]; 63.4% in [3]; 51.3% in [4]; 49.8% in [5]; 48.1% in [6]. Moreover, the growth in assay [7] was 53.7%; in [8] it was 63.6%; in assay [9] it was 45.8%; in assay [10], 45.9%; in [11], 59.8%; in [12], 75%. Further, the growth was 69.3% in assay [13]; 6.38% (active) in assay [14]; 56.3% in assay [15]; 56.3% in assay [16]; 52.8% in assay [17]; 88.5% in [18]. Also, the growth in assay [19] is 46.5%.

For `COC(=O)[C@]12CC[C@@H](C)[C@H](C)[C@@H]1C1=CC[C@@H]3[C@@]4(C)C(C=O)=C[C@@](C)(COC(=O)c5ccco5)C4=CC[C@@]3(C)[C@]1(C)CC2`, the growth was 8.23% (active) in assay [1]; 19.1% in assay [2]; 39.6% in assay [3]; 2.11% (active) in assay [20]; -15.5% (active) in assay [5]; -6.14% (active) in [6]. Further, the growth is 8.76% (active) in assay [7]; -8.17% (active) in assay [8]; -55.8% (active) in [9]; 10.7% in assay [10]; 11.1% in assay [11]; -43.5% (active) in assay [12]. Further, the growth was -8.21% (active) in assay [13]; -56.3% (active) in assay [14]; -10.9% (active) in [15]; 11.7% in assay [16]; -15.3% (active) in assay [17]; -34.6% (active) in assay [18]. The growth in assay [19] is -33.9% (active).

As to `COc1cc(/C=C/C(=O)N2CCN(C(=O)c3cc(OC)c(OC)c(OC)c3)CC2)ccc1OCCCN1C(=O)c2cccc3cccc(c23)C1=O`, the growth in assay [1] was 106%; in [2] it was 87%; in assay [3] it was 100%; in assay [4] it was 94.1%; in [5] it was -0.534% (active); in assay [6] it was 65.4%. For the same compound, the growth in assay [7] is 85.3%; in assay [8], 73.1%; in [9] it was 116%; in assay [10] it was 79.1%; in [11] it was 78.7%; in [12], 125%. Also, the growth in assay [13] is 101%; in assay [14], 74.2%; in assay [15] it was 90.6%; in assay [16] it was 71.9%; in assay [17] it was 99.9%; in [18], 101%. Besides, the growth in assay [19] was 99.3%.
